DAX1 inh-1: inhibits human nuclear receptor DAX1; P51843; HEK293 Gal4-DAX1 luciferase reporter, luminescence; inhibition, % at 6.75 µM; 340,000 compounds, 0.99% hits; AID 504766;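 active = inhibition above the mean over all tested compounds plus 3 SD, cut at about 4.2% in these data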;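 note: inhibition shows as a rise in luminescence from relieved DAX1 repression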
Target sequence (P51843 207-470 limits assumed): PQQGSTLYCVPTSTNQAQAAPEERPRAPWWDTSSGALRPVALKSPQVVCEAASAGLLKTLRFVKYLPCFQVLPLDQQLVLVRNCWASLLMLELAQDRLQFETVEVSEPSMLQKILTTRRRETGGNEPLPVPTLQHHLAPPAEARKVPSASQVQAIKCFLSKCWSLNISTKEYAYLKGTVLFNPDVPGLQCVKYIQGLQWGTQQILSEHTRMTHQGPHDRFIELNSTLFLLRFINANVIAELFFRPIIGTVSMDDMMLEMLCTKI
ssDAF12 agonist: activates DAF-12 receptor from parasite S. stercoralis; 370,000 compounds, 1% hits; HEK293 ssDAF-12/GRIP1 lit1-tk-luc reporter, luminescence; % of 3 µM dafachronic acid response; activation, % at 6.8 µM;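 active = activation above the mean over all tested compounds plus 3 SD, cut at about 0.9% in these data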
hgDAF12 agonist: hgDAF-12 agonism, primary luciferase screen | HEK293 GAL4-hgDAF12 UAS-luciferase reporter, agonist luminescence; normalized to butyrate control | activation, % at 6.8 µM | 370,000 compounds, 1.8% hits;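 active = activation above a cutoff set at the mean of all screened compounds plus 3 SD, cut at about 10% in these data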
hcDAF-12 act: activators of H. contortus DAF-12 nuclear receptor | HEK293 hcDAF-12 lit1-tk-luc reporter, luminescence; 0% DMSO, 100% Δ7-dafachronic acid | activation, % at 6.8 µM | 370,000 compounds, 1.4% hits;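 active = activation above the mean of all tested compounds plus 3 SD, cut at about 5.5% in these data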
DAX1 inh-2: blocks DAX1 repression of SF-1 activated StAR promoter. HEK293T StAR-luciferase reporter, SF-1/DAX-1 repression relief. inhibition, % at 6.8 µM. 370,000 compounds, 1.1% hits;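 active = inhibition above the mean over all tested compounds plus 3 SD, cut at about 3.6% in these data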;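 note: higher inhibition means more luminescence from relief of DAX-1 repression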
Of the large screens only hits and unclear results are named; the others gave an inactive call. Shown are actives, neighbours in structure and some others; about 4.1% of the full set was active somewhere.

COCCCNC(=O)c1cc2c(-c3cccc(OC)c3)nn(C)c2s1	none
CCCCNC(=O)c1cccc(NC(=O)C(=O)c2ccccc2NC(C)=O)c1	none
CNc1nnc(-c2ccc(N(C)C)cc2)s1	hgDAF12 agonist 11, DAX1 inh-2 5.8
Clc1cccc(Cc2c(-c3cccc(Br)c3)nc3ccc(Cl)cn23)c1	none (no result: DAX1 inh-1)
Cc1ccc(S(=O)(=O)NCc2csc(C)n2)cc1	none
COc1cccc(CNC(=O)CN(C)S(=O)(=O)c2ccc(Br)s2)c1	DAX1 inh-1 10
Cc1ccc([N+](=O)[O-])cc1-c1ccc(/C=N/NC(=O)CN2CCOCC2)o1	ssDAF12 agonist 0.9
O=c1c(-c2ccnn2-c2ccc(F)cc2)cnc2n1CCS2	none
CC(NC(=O)CCc1nnc(Cc2cccc(C(F)(F)F)c2)o1)C1CC1 (stereo not given)	hgDAF12 agonist 10
COc1cccc(NC(=O)CN(C)C(=O)c2cc3c(s2)CCCCC3)c1	none
Cc1ccc(C(=O)Nc2ccc(N3CCCCC3)cc2)cc1	none
CCc1ccc2nc(NC(=O)c3cc(C)on3)sc2c1	hgDAF12 agonist 12
C/C(=N\Nc1nnc2c3ccccc3n(C)c2n1)c1ccc(C)o1	none
CCOC(=O)[C@@H]1CSCCS(=O)(=O)N1Cc1ccc(C(F)(F)F)cc1	none (no result: DAX1 inh-1)
Cc1cc(NC(=O)CSc2nc(N)c(NC(=O)c3ccccc3F)c(=O)[nH]2)no1	ssDAF12 agonist 0.9
O=C(CSc1ccc2ccccc2n1)c1ccc2c(c1)OCO2	ssDAF12 agonist 2.3
O=C(CN1CCN(c2nc(-c3ccccc3)cs2)CC1)Nc1ccc(F)cc1F	none (no result: DAX1 inh-1)
O=C(Nc1ccc2c(c1)OCO2)c1cnccn1	none
O=C1C=C[C@H]2CC[C@@H](O)[C@@H]1[C@@H]2Sc1ccccc1	none (no result: DAX1 inh-1)
O=C1C2CSCN2C(=O)CN1CCCN1CCN(C(c2ccccc2)c2ccccc2)CC1 (stereo not given)	ssDAF12 agonist 1.2
COC(=O)[C@]12C[C@H](CC(=O)NCC34CC5CC(CC(C5)C3)C4)C(=O)N(CCC3=CCCCC3)C1=C[C@H](C(C)C)O[C@@H]2C1CC1	none (no result: DAX1 inh-1)
COc1cccc(NC(=O)CN(C2=NC3CS(=O)(=O)CC3S2)c2cccc(C)c2)c1 (stereo not given)	ssDAF12 agonist 1.2
CSc1nsc(N/N=C/c2ccc3c(c2)OCO3)c1C#N	hgDAF12 agonist 12.3
CCOC(=O)c1cccc(NC(=O)CN(C)S(=O)(=O)c2ccc(F)cc2)c1	none (no result: DAX1 inh-1)
CN(Cc1ccccc1)C(=O)OCc1cn(Cc2ccc(Cl)cc2)nn1	none (no result: DAX1 inh-1)
C=CC[C@]1(O)C(=O)N(c2ccccc2)c2ccccc21	none (no result: DAX1 inh-1)
COC(=O)c1cnn(-c2ccc(F)cc2F)c1/C=N/NC(=S)Nc1ccccc1	none (no result: DAX1 inh-1, DAX1 inh-2)
O=C(/C=C/NNC(=O)c1ccccc1)c1ccc([N+](=O)[O-])cc1	DAX1 inh-1 4.4
COC(=O)C1CCCN(C(=O)C2CCN(S(=O)(=O)c3ccc([N+](=O)[O-])cc3)CC2)C1 (stereo not given)	none (no result: DAX1 inh-1)
COc1cccc(NC(=O)CN(C)C(C)C(=O)Nc2ccc(C(C)=O)cc2)c1 (stereo not given)	DAX1 inh-1 6.8
CN(Cc1ccccc1)C(=O)OCc1cn(Cc2cc(F)cc(F)c2)nn1	none (no result: DAX1 inh-1)
CC(=O)Nc1ccc(S(=O)(=O)NCC2CCCO2)cc1 (stereo not given)	DAX1 inh-1 5.1
O=C(CSc1ccccc1)Nc1cc(S(=O)(=O)N2CCOCC2)ccc1N1CCOCC1	DAX1 inh-1 4.3
CN(C)c1cc[n+](CC(=O)N2c3ccccc3Sc3ccccc32)cc1	none
CNS(=O)(=O)/C=C/c1ccccc1CCNC(=O)OC(C)(C)C	none (no result: DAX1 inh-1)
Cc1ccc(S(=O)(=O)N/N=C/c2c[nH]c3ccccc23)cc1	ssDAF12 agonist 0.9
CCc1nnc(NC(=O)c2ccc3c(=O)n4c(nc3c2)CCC4)s1	DAX1 inh-1 4.2, DAX1 inh-2 4.4
CCN1CCN(c2cc3c(nn2)Oc2ccccc2N3C)CC1	hgDAF12 agonist 12.1
CC(C)Sc1ccc(C(=O)Nc2ccc(F)cc2F)cn1	hgDAF12 agonist 12
COc1ccc(CSc2nnc(C)s2)cc1F	hgDAF12 agonist 10.8
ClCc1csc(-c2ccc(Cl)cc2)n1	none
c1ccc(COc2ccc(OCCN3CCCCC3)cc2)cc1	hcDAF-12 act 6.0
O=[N+]([O-])/C=C/c1cc2ccccc2[nH]1	hcDAF-12 act 5.8

Source: PubChem (The Scripps Research Institute Molecular Screening Center)
